# Screens (PubChem BioAssay)
# CYP2C19 inh: human CYP2C19 inhibition; P33261; CYP2C19 Supersomes, luciferin-H EGE luminescence, 30 min; inhibition, % at 5 µM; 21% of 96,000 active;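 active = CYP2C19 inhibition above a set limit at 5 µM in the primary screen, cut at about 50% in these data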;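 also: plate controls were negative control wells for no effect and 2.5 mM tranylcypromine positive control for full effect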
# Target sequence (P33261 whole entry, looked up): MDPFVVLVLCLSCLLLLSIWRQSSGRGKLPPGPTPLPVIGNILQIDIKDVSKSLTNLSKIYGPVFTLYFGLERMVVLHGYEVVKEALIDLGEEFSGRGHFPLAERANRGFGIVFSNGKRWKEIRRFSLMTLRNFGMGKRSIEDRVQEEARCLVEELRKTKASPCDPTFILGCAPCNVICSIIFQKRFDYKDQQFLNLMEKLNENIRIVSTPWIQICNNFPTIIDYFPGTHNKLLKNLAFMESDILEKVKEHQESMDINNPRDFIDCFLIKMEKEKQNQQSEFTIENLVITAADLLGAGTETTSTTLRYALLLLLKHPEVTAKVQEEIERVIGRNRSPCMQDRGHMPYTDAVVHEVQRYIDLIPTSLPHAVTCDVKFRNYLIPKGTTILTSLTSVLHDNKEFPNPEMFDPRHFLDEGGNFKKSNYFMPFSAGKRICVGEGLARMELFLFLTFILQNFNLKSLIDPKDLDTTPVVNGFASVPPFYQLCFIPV
# cytoskel mod: modifiers of cytoskeleton assembly; HUVEC TNFa F-actin phalloidin imaging, high content; inhibition, % at 2 µM; 0.18% of 91,000 active; AID 836;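 active = inhibition above the batch mean plus 3 SD and confirmed as a hit by visual image inspection, cut at about 30% in these data, passing the limit was not always enough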
# E-sel TNF inh: blocks E-selectin expression induced by TNF alpha; HUVEC TNFa-induced E-selectin immunofluorescence, high content; inhibition, % at 2 µM; 0.71% of 120,000 active; AID 1246;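 active = inhibition above the batch mean plus 3 SD, and confirmed as a hit on visual image review, cut at about 43% in these data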;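 also: 0% = TNF-stimulated DMSO wells and 100% = unstimulated control wells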
# CYP2C19 act: increases human CYP2C19 enzyme activity. P33261. recombinant CYP2C19, luciferin-H EGE luminescence; hits give high values; 0 = fully inhibited enzyme, 1 = untreated enzyme. activation factor at 5 µM. 96,000 tested, under 10 active. AID 1025;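 active = activation factor of at least 2 at 5 µM in the primary screen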;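 also: 0 = wells with 2.5 mM tranylcypromine and 1 = vehicle-only wells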
# CYP2C9 inhib: blocks human cytochrome P450 2C9. AID 777. inhibition, % at 5 µM. 20% of 96,000 active. CYP2C9 Supersomes, luciferin-H conversion, luminescence;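 active = blocking of liver enzyme CYP2C9 beyond about 50% at 5 µM, limit read from the data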
# CYP2C9 activ: activators of human CYP2C9 | recombinant CYP2C9, luciferin-H conversion, luminescence; hits give high values; factor 1 = untreated enzyme, 0 = blocked | AID 1024 | activation factor at 5 µM | P11712 | 1.4% of 96,000 active;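 active = activation factor of 2 or more for CYP2C9 at a 5 µM dose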;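 also: 0 = sulfaphenazole-blocked wells and 1 = vehicle-only wells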
# * marks the source's active call; other numbers are inactive results; nt = no result shown. An excerpt weighted towards active compounds, which were near 22% of everything screened.
SMILES,CYP2C19 inh,cytoskel mod,E-sel TNF inh,CYP2C19 act,CYP2C9 inhib,CYP2C9 activ
CCOc1ccc(S(=O)(=O)N/N=C2/CC(c3ccccc3)Oc3ccccc32)cc1 (configuration not stated),55.5*,16.0,-14.4,0.4,87.6*,0.1
C=CCn1c(-c2ccc(OC)c(OC)c2)cs/c1=N\c1ccccn1,nt,2.9,-15.3,nt,nt,nt
CSc1cc(-c2ccccc2)n(Cc2c(Cl)cccc2Cl)c(=O)c1C#N,22.6,nt,22.1,0.8,75.3*,0.2
CC(=O)NCCn1c(SCC#N)nc2ccccc2c1=O,23.5,-6.7,11.3,0.8,6.1,0.9
CCC(C)(C)n1nnnc1C(c1ccc2ncccc2c1)N1CCN2CCCC2C1 (configuration not stated),59.0*,6.2,4.5,0.4,3.0,1
O=C(COc1ncnc2ccccc12)NCc1ccc2c(c1)OCO2,-2.2,8.1,-30.1,1,5.9,0.9
CC(C)N=C(NC#N)SCc1ccc(F)cc1,94.6*,-55.5,6.5,0.1,62.6*,0.4
Cn1c(=O)[nH]c(=O)c2[nH]c(N(Cc3ccccc3)Cc3ccccc3)nc21,-3.3,-10.4,-7.4,1,55.6*,0.4
O=C(c1ccc(COc2ccccc2Cl)o1)N1CCCC1,30.3,-12.6,21.6,0.7,46.1,0.5
O=C(NCCC1=CCCCC1)c1cc2c(s1)CS(=O)(=O)C2,7.3,nt,-6.2,0.9,-4.3,1
CCOCCc1nnc(N)s1,-16.7,-19.6,-34.5,1.2,-21.3,1.2
COc1cccc(Nc2nc(-c3ccc4c(c3)OCCO4)cs2)c1,18.9,-30.5,-30.4,0.8,49.5,0.5
Cc1ccc(C)c(OCC(=O)Nc2ccc3c(c2)OCO3)c1C,5.5,-7.0,-1.5,0.9,-191.0,2.9*
CCOC(=O)c1ccc(NC(=O)CCc2nc(-c3ccccc3)no2)cc1,5.9,nt,-48.7,0.9,50.3*,0.5
CS(=O)(=O)c1ccc(Cl)c(NC(=O)c2ccc3ccccc3c2)c1,nt,nt,63.5*,nt,nt,nt
OC1CCCN(Cc2ccc3ccc4cccc5ccc2c3c45)C1 (configuration not stated),18.6,-16.2,0.0,0.8,-10.9,1.1
CNc1nc(N2CCc3ccccc32)ncc1F,81.6*,-19.2,3.9,0.2,24.4,0.8
NNC(=O)CN1C(CN2CCOCC2)=Nc2ccc(Br)cc2C1c1ccccc1 (configuration not stated),nt,nt,-17.4,nt,nt,nt
Cc1ccc(SCCC(=O)N2CCCC2)cc1,90.5*,5.5,-24.5,0.1,49.4,0.5
COc1ccc(/C=C\C(=O)Oc2cccc(/C=N/NC(=O)Cc3ccc(OC)c(OC)c3)c2)cc1,nt,nt,1.4,nt,nt,nt
COCCN(C(=O)c1cccc(OC)c1)c1nnc(-c2ccncc2)s1,99.9*,16.2,-44.1,0,79.5*,0.2
O=S(=O)(NC1CCCC1)c1cccc(-c2nnc(-c3ccccc3)o2)c1,34.5,5.3,19.8,0.7,86.7*,0.1
Cc1oc2c(cc(NS(=O)(=O)c3cccs3)c3ccccc32)c1C(=O)OC(C)C,nt,7.0,-31.0,nt,nt,nt
Cc1cc(C)c(S(=O)(=O)N(CC(=O)NCc2cccnc2)C2CCCCC2)c(C)c1,99.2*,2.2,-11.4,0,94.4*,0.1
COc1ccc(NC(=O)NC(C)c2ccncc2)cc1OC (configuration not stated),20.8,5.4,-15.9,0.8,59.5*,0.4
Cc1ccc(-n2c(C)cc(C(=O)CSc3n[nH]c(N)n3)c2C)cc1,39.2,24.2,nt,0.6,27.8,0.7
CN1CCN(Cc2c(O)ccc3occ(C(=O)c4ccccc4)c23)CC1,98.9*,-15.9,-7.8,0,8.4,0.9
CC(C)N1C(=O)C2ON(c3ccccc3)C(c3cccs3)C2C1=O (configuration not stated),48.1,-36.0,37.4,0.5,34.1,0.7
CCCn1cnc2cc(NCc3cccc(OC)c3)ccc21,59.1*,-17.0,1.9,0.4,34.8,0.7
